Calls of active or inactive are those of the source. Rule for the calls: active = hit-call score of the fitted dose curve at least 0.9, where 1 is the maximum; inactive = score below 0.9.
read-out: Cytochrome P450 2C19 (Homo sapiens) (UniProt P33261); assay: LTEA_HepaRG_CYP2C19: Life Technologies and Expression Analysis (LTEA) Assay for CYP2C19 using HepaRG (AID 2283482); details: mRNA level, 48 h; actives raise or lower the signal
Method: LTEA_HepaRG is a cell based, multiplexed-readout assay that uses HepaRG, a human liver cell line, with measurements taken at 48 hours after chemical dosing on a 96-well plate.LTEA_HepaRG_CYP2C19 is one of 102 assay component(s) measured in the LTEA HepaRG cell culture assay. It is a marker of NR mediated metabolism.Data from the assay component LTEA_HepaRG_CYP2C19 was analyzed into 1 endpoint. This assay endpoint, LTEA_HepaRG_CYP2C19, was analyzed with bidirectional fitting relative to DMSO as the negative control and baseline of activity. Using a type of inducible reporter, measures of mRNA induction for gain or loss-of-signal activity can be used to understand regulation of transcription factor activity. To generalize the intended target to other relatable targets, this assay endpoint is annotated to the cyp intended target family, where the subfamily is xenobiotic metabolism.
A total of 1060 chemcials from the ToxCast library were tested in eight-point concentration-response experiments. Cell culture and cytotoxicity assays were conducted at Thermo Fisher Scientific's Custom Services facility (Madison, WI). A single lot of human HepaRG cells (Thermo Fisher Scientific, Frederick, MD) was used for the cell culture experiments. 96-well format collagen type I coated plates of human HepaRG cells were prepared using established methods. Briefly, cryopreserved HepaRG cells were thawed, plated at a density of approximately 100,000 cells/well in HepaRG Thaw, Plate, and General Purpose media (HPRG770, Thermo Fisher Scientific), and incubated for 48 hours. 0.5% DMSO was selected as vehicle control to balance the requisite need of DMSO in HepaRG cultures to maintain differentiation (for example, baseline metabolism, proportions of hepatocytes vs. cholangiocytes), while enabling further hepatic receptor pathway activation (for example, PXR and CAR) in response to chemical exposure. 48 hours after plating, the culture medium was replaced with HepaRG Serum-Free Incudtion Media. Cells were exposed to each test chemical in duplicate and maintained in CO2 incubators for another 48 hours. Chemical plates were thawed to room temperature and 200x concentrations of treatment groups were prepared. 8-point conentration-reponse curves were made with the highest exposure at 100 uM, followed by half-log dilutions, all in 0.5% DMSO. Each test plate contained variouse controls, induction positive controls (1mM phenobarbital), cytotoxicity positive controls ([…] aflatoxin B1), vehicle controls (0.5% DMSO), and total lysis controls (0.5% DMSO). Cell morphology images were taken using an Essen IncuCyte FLR automated microscope, with six 96-well plates imaged in about 24 minutes. Images were captured and exported and JPEG files. Spent culture media was transfered to black-well plates for the LDH assay, and remaining media was sorted at -80 C for later use. Cells were treated with RLT buffer and frozen until shipped for gene expression analysis. Total RNA was isolated from the cell suspension in 75 uL of Buffer RLT (Qiagen, Germantown, MD 20874) by Quintiles/Expression Analysis (Durham, NC) using a custom isolation procedure. Total RNA from each plate well was transferred to a preamplification plate. Fluidigm's 96.96 Dynamic ArrayTM (Fluidigm, Amsterdam, the Netherlands) technology was used for gene expression analyses by quantitative reverse transcription polymerase chain reaction (qRT-PCR, performed by Quintiles/Expression Analysis, Durham, NC)89. Standard TaqManTM Assays (Applied Biosystems/ThermoFisher Scientific, Foster City, CA) were used to assess the expression of 93 genes selected based on their selectivity and sensitivity to important hepatic receptors known to be modulated by environmental chemicals; importance in human hepatocyte functionality; and hepatotoxicity. […]

Chain of Cytochrome P450 2C19 (Homo sapiens) (P33261 whole entry, looked up): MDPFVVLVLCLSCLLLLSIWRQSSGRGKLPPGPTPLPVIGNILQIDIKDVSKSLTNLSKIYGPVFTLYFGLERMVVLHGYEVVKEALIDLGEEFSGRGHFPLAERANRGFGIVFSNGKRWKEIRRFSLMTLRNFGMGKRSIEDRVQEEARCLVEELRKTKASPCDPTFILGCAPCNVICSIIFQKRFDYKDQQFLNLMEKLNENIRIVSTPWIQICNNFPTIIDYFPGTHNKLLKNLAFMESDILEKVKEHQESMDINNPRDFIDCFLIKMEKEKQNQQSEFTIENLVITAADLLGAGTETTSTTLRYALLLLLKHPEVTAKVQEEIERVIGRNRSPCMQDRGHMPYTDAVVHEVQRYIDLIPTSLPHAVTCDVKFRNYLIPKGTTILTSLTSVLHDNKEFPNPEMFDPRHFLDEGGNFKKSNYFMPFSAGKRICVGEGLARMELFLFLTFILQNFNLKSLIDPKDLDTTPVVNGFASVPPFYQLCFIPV

| SMILES | outcome | AC50 |
| --- | --- | --- |
| Nc1nc(N)c2nc(CNc3ccc(C(=O)N[C@@H](CCC(=O)O)C(=O)O)cc3)cnc2n1 | inactive | – |
| Cc1ccc2ncccc2c1 | inactive | – |
| C=CCOC(=O)c1ccccc1C(=O)OCC=C | inactive | – |
| O=C(O)Cc1ccccc1Nc1c(Cl)cccc1Cl | – | 5.86 µM (active) |
| CCCCCCCCCCCCCCCCCC(=O)O | inactive | – |
| CC1(C)NC(=O)NC1=O | inactive | – |
| O=c1c(O)c(-c2ccc(O)c(O)c2)oc2cc(O)cc(O)c12 | inactive | – |
| COc1ccc2c(c1)c(CC(=O)O)c(C)n2C(=O)c1ccc(Cl)cc1 | inactive | – |
| NS(=O)(=O)c1cc2c(cc1Cl)NCNS2(=O)=O | inactive | – |
| O=c1[nH]cc(F)c(=O)[nH]1 | inactive | – |
| CCCCCC(=O)O | inactive | – |
| CCCCCCCCCCO | inactive | – |
| CNC(=O)[C@H]1O[C@@H](n2cnc3c(NCc4cc(Cl)ccc4OCc4cc(C)no4)ncnc32)[C@H](O)[C@@H]1N | inactive | – |
| Cc1ccc(Cl)cc1 | inactive | – |
| C[Si]1(C)O[Si](C)(C)O[Si](C)(C)O[Si](C)(C)O1 | inactive | – |
| CCCCC(CC)COC(=O)CC(C(=O)OCC(CC)CCCC)S(=O)(=O)O (stereo not given) | – | 89.9 µM (active) |
| O=[N+]([O-])C(CO)(CO)CO | inactive | – |
| Cc1nc(-c2ccc3c(c2)CCN(CCC2CCC(NC(=O)/C=C/c4ccc(F)cc4)CC2)CC3)no1 (stereo not given) | inactive | – |
| CCCCN(CCCC)CCCC | inactive | – |
| O=C(OCCCCCOC(=O)c1ccccc1)c1ccccc1 | – | 2.44 µM (active) |

| SMILES | outcome | AC50 |
| --- | --- | --- |
| CN[C@H]1CC[C@@H](c2ccc(Cl)c(Cl)c2)c2ccc(S(N)(=O)=O)cc21 | inactive | – |
| NCCO | inactive | – |
| CCCCCCOCCO | inactive | – |
| CCOC(=O)CCC(=O)OCC | inactive | – |
| CC(C)c1ccc(C(=O)N=C(N)N)cc1S(C)(=O)=O | – | 13.1 µM (active) |
| Oc1ccc2c(c1)OC[C@@H](N1CCC(O)(c3ccc(F)cc3)CC1)[C@H]2O | inactive | – |
| C1CCC(SSC2CCCCC2)CC1 | inactive | – |
| CNCc1cc(F)ccc1Oc1ccc(Cl)c(Cl)c1 | – | 94 µM (active) |
| CC1=C(/C=C/C(C)=C/C=C/C(C)=C/CO)C(C)(C)CCC1 | – | 43.5 µM (active) |
| Cc1cc(=O)[nH]c(=S)[nH]1 | inactive | – |
| Cc1cccc([N+](=O)[O-])c1C | inactive | – |
| CCCCCCCCCCCC(=O)OC | inactive | – |
| COc1cc(S(=O)(=O)O)c(C)cc1N=Nc1c(O)ccc2cc(S(=O)(=O)O)ccc12 | inactive | – |
| Cc1cccc(C)c1O | inactive | – |
| CCCCCCC(=O)OCC | – | 8.96 µM (active) |
| CC=Cc1ccc(O)c(OC)c1 | inactive | – |
| CCCCCCCCCCCCCCCC | inactive | – |
| NCC1(Cc2noc(=O)[nH]2)CCCCC1 | inactive | – |
| CCCCCCCCCCCCCO | inactive | – |
| Cc1ccc(C)c(O)c1C | inactive | – |

Source: PubChem BioAssay (EPA / NIEHS)
